# Screening data from PubChem.
# Shown are actives, neighbours in structure and some others; about 32% of the full set was active somewhere.
# CYP2C9 inhib: blocks human cytochrome P450 2C9 | P11712 | CYP2C9 Supersomes, luciferin-H conversion, luminescence | inhibition, % at 5 µM | 96,000 compounds, 20% hits | AID 777;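 active = blocking of liver enzyme CYP2C9 beyond about 50% at 5 µM, limit read from the data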
# Target sequence (P11712 whole entry, looked up): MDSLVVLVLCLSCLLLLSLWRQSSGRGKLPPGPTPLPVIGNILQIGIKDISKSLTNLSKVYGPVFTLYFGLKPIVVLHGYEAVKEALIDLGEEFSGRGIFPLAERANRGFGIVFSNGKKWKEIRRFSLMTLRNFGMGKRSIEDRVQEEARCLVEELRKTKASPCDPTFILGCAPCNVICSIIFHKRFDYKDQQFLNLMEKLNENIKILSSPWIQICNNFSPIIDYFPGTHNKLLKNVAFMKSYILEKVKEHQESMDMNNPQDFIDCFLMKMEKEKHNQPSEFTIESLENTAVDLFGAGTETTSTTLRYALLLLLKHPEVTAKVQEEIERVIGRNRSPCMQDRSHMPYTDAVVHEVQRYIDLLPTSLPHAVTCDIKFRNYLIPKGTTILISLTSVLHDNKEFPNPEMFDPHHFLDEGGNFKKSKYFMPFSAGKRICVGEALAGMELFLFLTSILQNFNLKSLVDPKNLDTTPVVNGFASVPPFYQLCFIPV
# PostGolgi ctrl: inhibits growth of the yeast control strain; efflux-deficient yeast background strain, growth absorbance A615, 16 h; inhibition, % at 10 µM; 98,000 compounds, 5% hits; AID 738
# CYP2C9 act: CYP2C9 (human) activation | activation factor at 5 µM | P11712 | AID 1024 | 96,000 compounds, 1.4% hits | recombinant CYP2C9, luciferin-H conversion, luminescence; active compounds read high; factor 1 = untreated enzyme, 0 = blocked;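 active = activation factor of 2 or more for CYP2C9 at a 5 µM dose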;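 note: 0 = sulfaphenazole-blocked wells and 1 = vehicle-only wells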
# CYP2C19 act: activators of human cytochrome P450 2C19 | P33261 | recombinant CYP2C19, luciferin-H EGE luminescence; active compounds read high; 0 = fully inhibited enzyme, 1 = untreated enzyme | activation factor at 5 µM | 96,000 tested, under 10 active;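 active = activation factor of at least 2 at 5 µM in the primary screen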;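 note: 0 = wells with 2.5 mM tranylcypromine and 1 = vehicle-only wells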
# CYP2C19 inh: human CYP2C19 inhibition. 96,000 compounds, 21% hits. CYP2C19 Supersomes, luciferin-H EGE luminescence, 30 min. P33261. AID 778. inhibition, % at 5 µM;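 active = CYP2C19 inhibition above a set limit at 5 µM in the primary screen, cut at about 50% in these data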;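 note: plate controls were negative control wells for no effect and 2.5 mM tranylcypromine positive control for full effect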
# PostGolgi yeast: growth inhibition of a yeast mutant, post-Golgi transport screen; post-Golgi transport phenotypic cell assay; AID 739; inhibition, % at 10 µM; 98,000 compounds, 0.9% hits;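 note: yeast cells grown in 1536-well plates; yeast grown about 18 h at 30C before absorbance read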
# An asterisk follows results filed as active; . = not tested or not shown. Cut-off read from the data, not from the text of the source, unless noted: active = inhibition above about 30%; inactive = the rest.
SMILES,CYP2C9 inhib,PostGolgi ctrl,CYP2C9 act,CYP2C19 act,CYP2C19 inh,PostGolgi yeast
CCn1c(Cc2ccc(OC)cc2)nnc1SCC(=O)N1CCN(c2ccccc2)CC1,38,16,0.6,0.5,48,-7
CC1CN(C(=O)N(C)C)CCN1C(=O)N(C)C (stereo not given),8,14,0.9,0.9,11,6
CC(=O)c1c(C)[nH]c(C(=O)CSc2nnc(-c3ccccc3)n2Cc2ccc3c(c2)OCO3)c1C,18,-1,0.8,0.3,70*,0
CCOC(=O)c1cccc(NC(=O)CSc2nnc(-c3ccoc3C)n2CC)c1,70*,9,0.3,0.6,43,3
Cc1ccc(C(=O)N2C3C=CC(C3)C2(C(F)(F)F)C(F)(F)F)cc1 (stereo not given),34,3,0.7,0.8,19,-6
c1ccc(-c2nnc3ccc(N4CCCC4)nn23)cc1,3,12,1,0.9,10,10
CCOC(=O)/C=c1\s/c(=C\c2ccc3c(c2)OCCO3)c(=O)n1CC(=O)NCC1CCCO1 (stereo not given),58*,-2,0.4,0.3,73*,-5
Nc1nnc(CCC2CCCCC2)s1,-12,6,1.1,0.3,73*,-1
Cc1ccc(SC(C)C(=O)Nc2ccncc2)cc1 (stereo not given),97*,90*,0,0,100*,102*
CCOC(=O)c1sc2nc(CC(=O)OC)nc(N3CCN(c4ccccn4)CC3)c2c1C,85*,30*,0.2,0.3,68*,2
O=C(COc1ccc(Br)cc1)N1CCC(c2ccccc2)C1 (stereo not given),14,4,0.9,0.1,88*,-11
O=C(O)CCSc1nc2ccccc2n1CCOc1ccccc1,17,4,0.8,1,-4,3
COc1ccc(N2C(=O)c3ccccc3NC23CCCCC3)cc1,64*,17,0.4,0.5,49,0
COCCNC(=O)CSc1ncnc2sccc12,4,9,1,1.1,-7,-3
CC1=CC(C)(C)N2C(=O)C3(C(C#N)=C(N)OC4=C3C(=O)CC(C)(C)C4)c3c(C)c(C)cc1c32 (stereo not given),9,3,0.9,0.9,8,-3
O=C(CN1C(=O)C2CC=CCC2C1=O)NCC1COc2ccccc2O1 (stereo not given),15,-8,0.9,0.6,36,4
Cc1ccc(Oc2ncccc2/C=N/OCc2ccc(Cl)cc2Cl)cc1,0,12,1,1,-3,13
COc1cc(SC#N)ccc1N=Cc1c(C)[nH]n(-c2cccc3ccccc23)c1=O,16,24,0.8,0.9,14,0
COc1ccc(N(C(=O)c2ccccc2OC(C)=O)C(C)C2CC2)cc1 (stereo not given),32,6,0.7,0.6,44,-2
O=C(NC1(C(F)(F)F)C(=O)Nc2c1c(=O)[nH]c(=O)n2Cc1ccco1)C1CC1 (stereo not given),.,2,.,.,.,4
Nc1nc(SCc2ccc(Cl)cc2)ns1,28,44*,0.7,0.6,42,-2
CCn1c(SCC(=O)Nc2cc(OC)ccc2OC)nnc1C1CCCCC1,-11,3,1.1,0.3,69*,4
N#Cc1ccc(COC(=O)c2ccc3c(=O)[nH]c(CN4CCOCC4)nc3c2)cc1,0,4,1,1.1,-14,9
COc1ccccc1-c1cn(S(=O)(=O)c2ccc(C)cc2)nc1N,56*,10,0.4,0.8,16,2
Cc1cc(-c2ccccc2)c(C#N)c(N)n1,-31,2,1.3,1.2,-15,14
SMILES,CYP2C9 inhib,PostGolgi ctrl,CYP2C9 act,CYP2C19 act,CYP2C19 inh,PostGolgi yeast
Cc1cccc(C(=O)NC(=S)Nc2ccc(Cc3ccncc3)cc2)c1,92*,23,0.1,0.1,89*,5
Cc1ccc(NCc2nnc(SCC(=O)NCc3ccco3)n2CC2CCCO2)c(C)c1 (stereo not given),-8,12,1.1,0.9,5,-11
COc1cc2c(cc1NC(=O)c1cc(-c3ccncc3)nc3ccc(C)cc13)oc1ccccc12,87*,2,0.1,0.4,61*,4
COCc1cc(C)nc(OCC(=O)N/N=C/c2cc(C)n(-c3c(C)cccc3C)c2C)c1C#N,83*,10,0.2,0.7,28,1
COc1cc(CO)cc(Br)c1OCC(=O)N1CCCCC1,-118,-3,2.2*,0.8,23,-7
CCCn1nc2cc(C(=O)NCCc3cccs3)ccc2c1OCC,34,11,0.7,0.5,54*,18
O=C(NCc1cccc(F)c1)C1CCN(S(=O)(=O)Cc2ccccc2)CC1,-2,-7,1,0.9,12,2
O=C(C1CCCCC1)N1CCN=C1SCc1cccnc1,46,6,0.5,0,95*,2
COC(=O)/C(=C1/Oc2cc(C)oc(=O)c2S1)C(F)(F)F,.,78*,.,.,.,5
Cc1nn(C)c(Oc2cccc(Cl)c2)c1C=O,8,3,0.9,0.6,43,-2
CCOc1ccc(N=C(NC#N)SC)cc1,25,7,0.7,0.3,70*,2
CCSc1cnc(-c2ccccc2)n1CC,12,3,0.9,0.6,39,-4
CC(C)NC(=O)CSc1nnc(C2CC2)n1-c1ccccc1,2,1,1,1,1,-2
Cc1ccc(-c2nc3ccccc3[nH]2)cc1NC(=O)/C=C/c1ccco1,79*,-5,0.2,0.5,47,-9
COc1ccc(CC2CCOC2=O)cc1 (stereo not given),3,-4,1,0.2,76*,-10
CN(Cc1cccs1)C(=O)CSc1nnnn1C,-12,19,1.1,0.7,28,-2
CC(C)n1nnnc1-c1cc(Cl)cc(Cl)c1,3,4,1,1,4,1
Cc1nn(CC#N)c(=O)n1-c1ccccc1,-3,-2,1,1,-1,-14
CCn1ccc(C(=O)Oc2ccc(C(C)C)cc2)n1,-24,8,1.2,0.9,8,-8
O=C(Nc1ccncc1)C1CCCN(S(=O)(=O)c2cccc3cccnc23)C1 (stereo not given),94*,5,0.1,0,99*,-11
CCN(CC)CCCC(C)NC1=NCCCCC1 (stereo not given),0,10,1,1,4,3
O=C(C1CCN(S(=O)(=O)c2cnc[nH]2)CC1)N1CCN(c2ncccn2)CC1,-16,4,1.2,1.2,-17,-8
CCOc1ccc(CSC(CC(=O)O)C(=O)O)cc1 (stereo not given),11,-3,0.9,0.9,12,3
O=C1CN(C(=O)c2cccs2)c2ccccc2N1,0,33*,1,0.9,8,-4
N#Cc1nc(COc2cccc(Cl)c2)oc1NCc1ccncc1,100*,-6,0,0,100*,0
